Assay results: PubChem BioAssay AID588358 (NMMLSC, 2011)
The campaign covered roughly 310,000 compounds. About 1,500 (0.48%) were called active.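 The calls were made as follows: active = binding more than 3 SD below its plate's average and above zero; inconclusive = below that plate limit but binding exactly zero; inactive = the rest.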 The list comes from a sample in which actives are over-represented; it also holds similar structures and randomly drawn compounds.

Molecular target: Desmoglein-3 (Homo sapiens) (UniProt P32926)
Assay: blockers of anti-DSG3 scFv binding – biochemical, bead-based, flow cytometry, scFv-GFP, primary screen (AID 588358);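 also: hits lower antibody fragment binding to DSG3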
Settings: DSG3-coupled beads, at 10 µM, active compounds read low

Desmoglein-3 (Homo sapiens), sequence (P32926 whole entry, looked up, the tested form may be a part): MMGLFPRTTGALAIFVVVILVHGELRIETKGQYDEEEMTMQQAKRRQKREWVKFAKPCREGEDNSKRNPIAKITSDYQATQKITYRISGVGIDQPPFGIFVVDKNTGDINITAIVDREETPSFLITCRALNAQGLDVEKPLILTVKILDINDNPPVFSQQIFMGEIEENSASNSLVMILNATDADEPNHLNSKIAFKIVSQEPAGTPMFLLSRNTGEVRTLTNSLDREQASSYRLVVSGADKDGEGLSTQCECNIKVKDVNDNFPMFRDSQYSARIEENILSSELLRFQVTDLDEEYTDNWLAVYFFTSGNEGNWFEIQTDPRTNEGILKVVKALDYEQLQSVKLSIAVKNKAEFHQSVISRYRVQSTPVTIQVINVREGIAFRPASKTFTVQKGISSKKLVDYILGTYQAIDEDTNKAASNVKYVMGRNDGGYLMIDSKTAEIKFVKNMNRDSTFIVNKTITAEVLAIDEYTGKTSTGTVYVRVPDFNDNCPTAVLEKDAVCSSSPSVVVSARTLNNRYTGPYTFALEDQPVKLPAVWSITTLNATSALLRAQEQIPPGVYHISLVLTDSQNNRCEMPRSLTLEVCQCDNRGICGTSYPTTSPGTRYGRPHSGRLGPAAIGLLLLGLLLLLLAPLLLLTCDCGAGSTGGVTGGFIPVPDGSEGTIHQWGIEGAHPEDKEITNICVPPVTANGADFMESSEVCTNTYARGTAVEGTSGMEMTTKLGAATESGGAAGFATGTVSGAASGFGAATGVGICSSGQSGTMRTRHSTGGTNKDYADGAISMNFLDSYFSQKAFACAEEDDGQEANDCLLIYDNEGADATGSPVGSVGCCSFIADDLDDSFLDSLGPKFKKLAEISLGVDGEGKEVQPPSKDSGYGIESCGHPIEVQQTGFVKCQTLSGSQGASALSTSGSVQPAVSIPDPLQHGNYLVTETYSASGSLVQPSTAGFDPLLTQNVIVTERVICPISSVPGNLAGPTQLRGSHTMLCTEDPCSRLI

| SMILES | binding (percent of control) |
| --- | --- |
| O=C(c1cc(-c2ccc(F)cc2)on1)N1CCN(c2ccc(F)cc2)CC1 | 91% (inactive) |
| COc1cc(C(=O)N2CCOC23CCN(Cc2ccccc2)CC3)cc(OC)c1OC | 108% (inactive) |
| CC1(C2CC2)NC(=O)N(CC(=O)N2CCN(c3ccccc3F)CC2)C1=O (configuration not stated) | 101% (inactive) |
| Cc1cc(C)c2cc(C#N)c(N3CCNCC3)nc2c1 | 105% (inactive) |
| CN(C)C(CNC(=O)c1cc(Br)c(Br)s1)c1ccco1 (configuration not stated) | 99.7% (inactive) |
| Cc1coc2c(O)cc3c(c12)OC1(N2CCCCC2)C(=O)NCCCC31 (configuration not stated) | 62.7% (active) |
| CC(=O)Nc1ccc(C=Cc2ccc([N+](=O)[O-])cc2)cc1 | 101% (inactive) |
| O=C(NCCS(=O)(=O)N1CCN(c2ccccc2)CC1)c1cc(=O)c2ccccc2o1 | 99.7% (inactive) |
| Cc1ccc(NC(=O)CN2CCc3ccccc3C2)cc1C | 120% (inactive) |
| COc1ccc(-n2cc(CNC3CCOCC3)c(-c3cccc(F)c3)n2)cc1 | 21.8% (active) |
| COCOCCn1cc(CN2CCS(=O)(=O)N(Cc3ccc(-c4ccc(OC)cc4)cc3)C(CC(C)C)C2=O)nn1 (configuration not stated) | 103% (inactive) |
| Cc1cc(-c2ccc(S(=O)(=O)N3CCN(c4cccc(C(F)(F)F)c4)CC3)s2)on1 | 80% (inactive) |
| COc1ccc(NC(=O)CS(=O)(=O)c2ccccc2)cc1 | 103% (inactive) |
| Cc1ccc2c(cnn2C(=O)CCC(=O)NC2CCCC2)c1 | 53% (active) |
| C[C@H]1NS(=O)(=O)c2cc(Cl)ccc2O[C@@H]1c1ccccc1 | 98.4% (inactive) |
| O=C(CC(=O)c1cccnc1)c1ccccc1 | 66.2% (active) |
| O=S(=O)(c1ccc(Br)cc1)c1nc(-c2ccccc2)oc1NCc1cccnc1 | 78.8% (inactive) |
| COc1ccc(NC(=O)CCCOc2ccc(C(C)=O)cc2)cc1S(=O)(=O)N1CCCCC1 | 109% (inactive) |
| CCOC(=O)c1cnn2c(SC)ncnc12 | 105% (inactive) |
| CCCCN1C[C@H](c2ccc(Br)cc2)[C@@H](CC(=O)Nc2ccc(Br)cc2)C1=O | 102% (inactive) |
| Cc1cc(-c2ccc(S(=O)(=O)N3CCc4ccccc4C3)s2)on1 | 80.5% (active) |
| CC1(c2cccc(Br)c2)NC(=O)N(CC(=O)NCCC2=CCCCC2)C1=O (configuration not stated) | 99.5% (inactive) |
| Cc1ccc(-c2nc3ccc(Cl)cn3c2Cc2ccccc2)cc1 | 111% (inactive) |
| COc1ccc(Cl)cc1NC(=O)CN(C)C(=O)c1cn(-c2ccccc2)nc1-c1cccs1 | 112% (inactive) |
| COc1ccc(CCNC(=S)N2CCN(S(=O)(=O)c3ccc(F)cc3)CC2)cc1 | 63.3% (active) |
| Cc1cnc(C(=O)Oc2cccc(Cl)c2Cl)cn1 | -19.6% (active) |

| SMILES | binding (percent of control) |
| --- | --- |
| Cc1ccc(S(=O)(=O)N2C[C@H]3C(=O)C[C@@H](c4cccc5ccccc45)N(S(=O)(=O)c4ccc(C)cc4)[C@H]3C[C@H]2c2ccc(Cl)cc2)cc1 | 99.7% (inactive) |
| C=CCN(CC=C)S(=O)(=O)c1ccc(C(=O)Nc2sc3c(c2C(N)=O)CCCCC3)cc1 | 110% (inactive) |
| CCSc1nnc(SCC(=O)NNC(=O)c2ccccc2F)s1 | 115% (inactive) |
| CCOC(=O)c1c(CN2CCOCC2)n(-c2ccccc2)c2ccc(O)cc12 | 107% (inactive) |
| COc1cc(/C=N\NC(=O)c2nonc2N)c(OC)cc1Br | 89.4% (inactive) |
| CC(=O)Nc1ccc(NC(=O)c2sc3nc4c(c(-c5ccc(C)cc5)c3c2N)CCC4)cc1 | 6.32% (active) |
| O=S(=O)(c1cccc(C(F)(F)F)c1)N1c2ccccc2-n2cccc2C1c1cccnc1 (configuration not stated) | 99.9% (inactive) |
| CN1OC[C@@H]2CN(C(=O)c3ccc(-c4ccccc4)cc3)[C@H](c3ccc(-c4cccc(F)c4)cc3)C[C@@H]21 | 98.8% (inactive) |
| CC(OC(=O)c1cccc(S(=O)(=O)N2CCOCC2)c1)C(=O)NCC1CCCCC1 (configuration not stated) | 106% (inactive) |
| C[C@H]1Cn2cnc(C(=O)N[C@@H](Cc3c[nH]c4ccccc34)C(=O)OC(C)(C)C)c2C(=O)N1 | 98.2% (inactive) |
| O=C(CC(CC(=O)c1ccccc1)c1ccco1)c1ccccc1 | 99.4% (inactive) |
| O=C(NCCc1cccc(F)c1)C1CC(O)CN1C(=O)Nc1ccccc1 (configuration not stated) | 94.3% (inactive) |
| COc1ccc(NC(=O)[C@H](NC(=O)[C@@H]2Cc3ccccc3CN2)c2ccccc2)cc1 | 103% (inactive) |
| Cc1ccc(C(=O)N[C@H](C(=O)N2CCN(c3ncccn3)CC2)C(C)C)cc1 | 96.6% (inactive) |
| CCOc1cc(/C=N/NC(=O)c2c(C)nc3ccc(Cl)cn23)ccc1O | 108% (inactive) |
| O=C(c1cccnc1)N(Cc1ccccc1)C(=O)c1cccnc1 | 86.3% (inactive) |
| NS(=O)(=O)c1ccc(NC(=O)COC(=O)CCc2c[nH]c3ccccc23)cc1 | 96.4% (inactive) |
| Cc1cccc(C(=O)C(O)(c2ccccc2)C2CCCCC2=O)c1 (configuration not stated) | 106% (inactive) |
| Cc1cc2nc3c(=O)n(Cc4ccccc4)c(=O)[nH]c3nc2cc1N | 99.2% (inactive) |
| Cc1cc2cc(CNC(=O)c3ccc(S(=O)(=O)N4CCOCC4)cc3)ccc2[nH]1 | 95.4% (inactive) |
| N#Cc1ccc(COC(=O)Cn2nnc(-c3ccccc3)n2)cc1 | -1.31% (active) |
| CCOC(=O)C1CCN(C(=O)c2ccc3c(=O)n4nc(Nc5ccccc5CC)sc4nc3c2)CC1 | 104% (inactive) |
| CCC(=O)Nc1ccc(Nc2nc(Cl)nc(Nc3ccc(NC(=O)CC)cc3)n2)cc1 | 81.3% (active) |
| CN(CCOc1ccccc1)C(=O)c1cc(-c2ccco2)nc2ccccc12 | 105% (inactive) |
| Cc1cc(C)n(-c2ccc(C(=O)O)cc2[N+](=O)[O-])n1 | 102% (inactive) |
| COc1cc(OC)cc(C(=O)NCCSCc2ccc(Cl)cc2)c1 | 76.3% (active) |
